# Results as given in PubChem BioAssay (NCATS).
# Several values for one entry are separate records, joined by “and”; a condition that tells them apart may be missing. Equal values may be shown once. Inconclusive results are not listed. Activity calls are given as the source filed them. Unless noted, the call rests on the fitted dose curve; in most records, active means well fitted curve in the direction sought with a large enough effect; inconclusive means small, poorly fitted or top-dose-only effect, or another doubt; inactive means no such curve, though single readings can be large; an effect the other way counts as inactive or inconclusive. Peptide text beside a SMILES is read from it.
# How the values were obtained:
# [1] = qHTS Assay for Identifying Gametocytocidal Compounds (AID 743244); further: potency means the concentration at half of the fitted maximal effect;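 on max response: on the % scale 0 is the no-effect control and ±100 the full control effect; actives lower the fluorescent signal which means gametocytes are killed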; settings: P. falciparum 3D7 stage III-V gametocytes, alamarBlue, 72 h; max response: stronger effect = lower value
# In short: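 Fluorescence at Ex 525/Em 598 nm, recorded 24 h after alamarBlue addition, reports residual metabolic activity of 3D7 gametocytes (stages III–V) following 72 h compound exposure at 37 °C, 5% CO2.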
# [2] = qHTS assay for cell viability of HEK293 cells (AID 743288); settings: ATP luminescence (CellTiter-Glo), 18 h; max response: stronger effect = lower value; further: nearly all actives have a fitted effect of over 50% in size; further: potency means the concentration at half of the fitted maximal effect; on max response: on the % scale 0 is the no-effect control and ±100 the full control effect
# In short: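 Steps: plate 2,000 parental HEK293 cells per well; incubate ≥5 h, 37 C; add compounds in DMSO; incubate 18 h, 37 C; add CellTiter-Glo; wait 30 min at room temperature; read luminescence.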
# [3] = qHTS assay for cell viability of the p53RE-bla HCT-116 cell line (AID 743292); further: nearly all actives have a fitted effect of over 55% in size; further: potency means the concentration at half of the fitted maximal effect
# In short: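 CellSensor p53RE-bla HCT-116 cells, 4,000/well, preincubated 5 h at 37 C, then exposed to compounds in DMSO for 16 h at 37 C. Viability read as CellTiter-Glo luminescence (intracellular ATP) after 30 min at room temperature.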
# [4] = qHTS profiling of the MIPE4 collection as inhibitors of Plasmodium falciparum (3D7) proliferation (AID 743344; call rule not given here;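 further: scaled between DMSO vehicle wells and 0.29 µM artemisinin as full inhibition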); settings: P. falciparum 3D7 in erythrocytes, SYBR Green DNA fluorescence, 72 h
# In short: (§1)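 Parasite DNA was quantified by SYBR Green I fluorescence (ex 485, em 535 nm) after overnight lysis in saponin/Triton buffer at room temperature. Cultures at 0.3% parasitemia and 2.5% hematocrit were first exposed to compound for 72 h at 37 C; signals were normalised to artemisinin (0.29 uM) and vehicle wells.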
# [5] = qHTS profiling of the MIPE4 collection as inhibitors of Plasmodium falciparum (DD2) proliferation (AID 743345; call rule not given here); settings: P. falciparum Dd2 in erythrocytes, SYBR Green DNA, 72 h
# In short: as §1
# [6] = qHTS profiling for inhibitors of Plasmodium falciparum (3D7) proliferation (AID 743322; call rule not given here;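 further: infected erythrocytes exposed to compound for 72 h before lysis; 100% = DMSO vehicle wells and 0% = 0.29 µM artemisinin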); settings: P. falciparum 3D7 proliferation; at 28.7 µM (top of the series) unless noted
# In short: as §1
# [7] = qHTS profiling for inhibitors of Plasmodium falciparum (HB3) proliferation (AID 743324); settings: Plasmodium falciparum HB3 blood-stage proliferation; at 28.7 µM (top of the series) unless noted;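 further: 100% = DMSO vehicle wells and 0% = artemisinin-treated control wells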
# In short: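 SYBR Green fluorescence (485 ex/535 em) of lysed cultures, incubated overnight at room temperature in the dark, quantifies parasite DNA. Infected erythrocytes at 0.3% parasitemia and 2.5% hematocrit were exposed 72 h; values normalized to DMSO and 0.29 uM artemisinin controls.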
# [8] = at 28.5 µM (top of the series) unless noted
structure (smiles),measurement,setting,value
CS(=O)(=O)OCCCCOS(C)(=O)=O,max response,[1],7.28% (inactive)
same,max response,[2],-9.44% (inactive) and 3.38% (inactive) and -6.4% (inactive)
same,Potency,[3],inactive
same,"parasite growth, % of DMSO control",[4]; [8],89.8%
same,"parasite growth remaining, % of DMSO control (lower = more inhibition)",[5]; [8],77.1%
Cc1cc2c(s1)Nc1ccccc1N=C2N1CCN(C)CC1,max response,[1],2.02% (inactive)
O=C(OC1C[C@H]2CC[C@@H](C1)[N+]21CCCC1)C(O)(c1ccccc1)c1ccccc1 (stereo not given in full),max response,[1],-10.3% (inactive)
Cc1ccc(C)c(OCCCC(C)(C)C(=O)O)c1,max response,[1],17.4% (inactive)
same,max response,[2],-0.77% (inactive) and -7.02% (inactive)
same,Potency,[3],inactive
same,"parasite growth, % of DMSO control",[4]; [8],5.29%
same,"parasite growth remaining, % of DMSO control (lower = more inhibition)",[5]; [8],47.3%
CCCc1cc(=O)[nH]c(=S)[nH]1,max response,[1],1.36% (inactive)
same,max response,[2],-1.41% (inactive) and 0.952% (inactive)
same,Potency,[3],inactive
same,"parasite growth, % of DMSO control",[4]; [8],95.4%
same,"parasite growth remaining, % of DMSO control (lower = more inhibition)",[5]; [8],93.3%
c1ccc2[nH]c(-c3cscn3)nc2c1,max response,[1],16.1% (inactive)
same,max response,[2],-17.6% (inactive) and -12.7% (inactive)
same,Potency,[3],inactive
same,"parasite growth, % of DMSO control",[4]; [8],11.2%
same,"parasite growth remaining, % of DMSO control (lower = more inhibition)",[5]; [8],87.1%
C[Se]CCC(N)C(=O)O (stereo not given),max response,[1],-7.98% (inactive)
same,"parasite growth, % of DMSO control",[4]; [8],99.6% [at 57.5 µM]
same,"parasite growth remaining, % of DMSO control (lower = more inhibition)",[5]; [8],105% [at 57.5 µM]
CCc1nc(N)nc(N)c1-c1ccc(Cl)cc1,max response,[1],14.3% (inactive)
same,Potency,[2],10 µM (active) and 12.6 µM (active)
same,Potency,[3],28.2 µM (active)
same,remaining parasite growth % (stronger effect = lower value),[6],-1.1%
same,"remaining proliferation (% of control), lower = more inhibition",[7],3.84%
same,"parasite growth, % of DMSO control",[4]; [8],30.2%
same,"parasite growth remaining, % of DMSO control (lower = more inhibition)",[5]; [8],83.6%
CCOC(=O)C1=C[C@@H](OC(CC)CC)[C@H](NC(C)=O)[C@@H](N)C1,max response,[1],-3.59% (inactive)
CC(C)C[C@H](NC(=O)[C@H](Cc1ccccc1)NC(=O)c1cnccn1)B(O)O,Potency,[1],118 nM (active) and 316 nM (active)
same,remaining parasite growth % (stronger effect = lower value),[6],-0.334%
same,"remaining proliferation (% of control), lower = more inhibition",[7],-0.165%
same,"parasite growth, % of DMSO control",[4]; [8],4.91%
same,"parasite growth remaining, % of DMSO control (lower = more inhibition)",[5]; [8],7.19%
CCOC(=O)C1=C(O)C(=O)N(Cc2ccccc2)C1,max response,[1],44.6% (inactive)
same,remaining parasite growth % (stronger effect = lower value),[6],34%
same,"remaining proliferation (% of control), lower = more inhibition",[7],67.7%
same,"parasite growth, % of DMSO control",[4]; [8],74.5%
same,"parasite growth remaining, % of DMSO control (lower = more inhibition)",[5]; [8],104%
Cc1cccc(C)c1OCC(=O)N[C@@H](Cc1ccccc1)[C@@H](O)C[C@H](Cc1ccccc1)NC(=O)[C@H](C(C)C)N1CCCNC1=O,Potency,[1],11.2 µM (active) and 6.62 µM (active)
same,remaining parasite growth % (stronger effect = lower value),[6],-1.44%
same,"remaining proliferation (% of control), lower = more inhibition",[7],0.361%
same,"parasite growth, % of DMSO control",[4]; [8],6.88%
same,"parasite growth remaining, % of DMSO control (lower = more inhibition)",[5]; [8],8.67%
O=C(O)c1cc(=O)c2c(OCC(O)COc3cccc4oc(C(=O)O)cc(=O)c34)cccc2o1,max response,[1],10.5% (inactive)
same,"parasite growth, % of DMSO control",[4]; [8],85.2%
same,"parasite growth remaining, % of DMSO control (lower = more inhibition)",[5]; [8],96.7%
COC(=O)[C@H](Cc1ccccc1)NC(=O)[C@@H](N)CC(=O)O (H-Asp-Phe-OMe),max response,[1],15.3% (inactive) and 2.54% (inactive)
same,max response,[2],-2.43% (inactive) and -2.64% (inactive)
same,Potency,[3],inactive
same,"parasite growth, % of DMSO control",[4]; [8],88.6%
same,"parasite growth remaining, % of DMSO control (lower = more inhibition)",[5]; [8],22.1%
C=CCc1cc(OC)c(O)c(C(=O)NCCO)c1,max response,[1],-5.25% (inactive)
COc1ccc(C2(C#N)CCC(C(=O)O)CC2)cc1OC1CCCC1 (stereo not given),max response,[1],4.12% (inactive)
CCCCC(CC)COC(=O)C(C#N)=C(c1ccccc1)c1ccccc1 (stereo not given),max response,[1],17.2% (inactive)
same,max response,[2],-27.9% (inactive)
same,Potency,[3],inactive
same,"parasite growth, % of DMSO control",[4]; [8],9.47%
same,"parasite growth remaining, % of DMSO control (lower = more inhibition)",[5]; [8],18.3%
CCN(CC)C(=S)SSC(=S)N(CC)CC,Potency,[1],3.98 µM (active) and 60.5 nM (active) and 74.3 nM (active)
same,Potency,[3],inactive
same,remaining parasite growth % (stronger effect = lower value),[6],99.1%
same,"parasite growth, % of DMSO control",[4]; [8],65.9%
same,"parasite growth remaining, % of DMSO control (lower = more inhibition)",[5]; [8],92.7%
O=P(O)(O)C(O)(Cn1ccnc1)P(=O)(O)O,max response,[1],13.2% (inactive)
same,"parasite growth, % of DMSO control",[4]; [8],103% [at 9.64 µM]
S=c1nc[nH]c2nc[nH]c12,max response,[1],21.9% (inactive) and -4.09% (inactive)
same,remaining parasite growth % (stronger effect = lower value),[6],58.5% [at 57.5 µM]
same,"parasite growth, % of DMSO control",[4]; [8],68.3%
same,"parasite growth remaining, % of DMSO control (lower = more inhibition)",[5]; [8],96%
NS(=O)(=O)c1cc(C(=O)O)c(NCc2ccco2)cc1Cl,max response,[1],3.33% (inactive)
same,max response,[2],5.51% (inactive) and -8.33% (inactive)
same,Potency,[3],inactive
same,"parasite growth, % of DMSO control",[4]; [8],58.2%
same,"parasite growth remaining, % of DMSO control (lower = more inhibition)",[5]; [8],103%
CC(=O)Nc1ccc(O)cc1,max response,[2],-9.69% (inactive) and -0.289% (inactive)
same,Potency,[3],inactive
CCCCN(CCCC)CCC(O)c1cc2c(Cl)cc(Cl)cc2c2cc(C(F)(F)F)ccc12 (stereo not given),"parasite growth, % of DMSO control",[4]; at 9.64 µM (top of the series),7.84%
same,"parasite growth, % of DMSO control",[4]; at 28.5 µM (top of the series),7.96%
same,"parasite growth remaining, % of DMSO control (lower = more inhibition)",[5]; at 9.64 µM (top of the series),8.22%
same,"parasite growth remaining, % of DMSO control (lower = more inhibition)",[5]; at 28.5 µM (top of the series),7.14%
